# In article PMC4336329 (PLoS ONE, 2015):
# About 14,000 (4.5%) of roughly 310,000 compounds showed an effect of 50% or more. The effect is printed as a negative number. Many of the other results were omitted from the sample, so strong results are more common in it than they were.
# Target: human ether-à-go-go-related gene (hERG) potassium channel (human, UniProt Q12809)
# Test: primary screen, population patch clamp on CHO cells stably expressing hERG; higher = less effect of the substance
# 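Further: peak tail current of the secondary pulse compared with the same well before compound.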
# human ether-à-go-go-related gene (hERG) potassium channel, sequence (Q12809 whole entry, looked up): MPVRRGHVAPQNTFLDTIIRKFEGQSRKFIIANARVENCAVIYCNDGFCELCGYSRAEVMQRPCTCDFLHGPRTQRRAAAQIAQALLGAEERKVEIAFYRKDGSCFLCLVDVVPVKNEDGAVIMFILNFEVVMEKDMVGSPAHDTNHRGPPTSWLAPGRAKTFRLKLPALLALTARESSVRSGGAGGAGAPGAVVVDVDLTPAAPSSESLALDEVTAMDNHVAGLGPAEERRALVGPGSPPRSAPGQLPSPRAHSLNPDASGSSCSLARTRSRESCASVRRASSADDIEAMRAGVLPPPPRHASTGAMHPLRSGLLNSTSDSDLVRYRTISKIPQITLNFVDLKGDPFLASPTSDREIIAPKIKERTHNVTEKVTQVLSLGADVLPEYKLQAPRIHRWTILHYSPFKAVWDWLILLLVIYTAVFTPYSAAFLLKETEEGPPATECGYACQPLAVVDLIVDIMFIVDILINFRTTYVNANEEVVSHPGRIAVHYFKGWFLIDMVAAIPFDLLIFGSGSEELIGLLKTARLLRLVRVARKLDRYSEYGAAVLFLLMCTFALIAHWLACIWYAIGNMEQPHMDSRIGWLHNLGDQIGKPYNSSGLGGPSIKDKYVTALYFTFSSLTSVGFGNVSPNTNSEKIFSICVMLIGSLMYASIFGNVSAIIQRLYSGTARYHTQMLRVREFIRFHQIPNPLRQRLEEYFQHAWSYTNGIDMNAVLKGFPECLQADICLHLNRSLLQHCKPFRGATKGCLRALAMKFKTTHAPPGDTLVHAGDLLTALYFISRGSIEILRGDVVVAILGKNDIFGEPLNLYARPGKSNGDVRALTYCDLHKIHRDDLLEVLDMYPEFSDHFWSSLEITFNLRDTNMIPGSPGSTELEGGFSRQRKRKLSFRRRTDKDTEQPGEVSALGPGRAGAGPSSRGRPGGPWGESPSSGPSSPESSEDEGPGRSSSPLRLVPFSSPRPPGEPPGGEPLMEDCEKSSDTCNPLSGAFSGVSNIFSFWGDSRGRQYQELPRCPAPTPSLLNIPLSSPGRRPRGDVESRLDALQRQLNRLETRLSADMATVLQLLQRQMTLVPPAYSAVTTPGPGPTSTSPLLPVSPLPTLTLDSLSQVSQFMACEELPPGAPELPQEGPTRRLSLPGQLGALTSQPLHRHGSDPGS
row,Compound,"hERG current change (%, negative = inhibition) at 10uM [%]"
1,c1ccc(N2CCN(Cc3cnc(N4CCOCC4)s3)CC2)cc1,29.4
2,COc1cc(CNc2ncc(-c3ccc(Br)cc3)n2C)cc(OC)c1O.O=C(O)C(=O)O,-60.5
3,O=P(C(c1ccc2c(c1)OCO2)N1CCOCC1)(N1CCOCC1)N1CCOCC1 (stereo not drawn),4.64
4,NS(=O)(=O)c1ccc(CCNS(=O)(=O)c2cccc(C(=O)O)c2)cc1,15.9
5,COc1ccc(S(=O)(=O)N2CCCOC2CNC(=O)C(=O)NCc2ccco2)cc1 (stereo not drawn),-22
6,CCN(CC)CCNc1nc(-c2ccco2)c2c(c1C#N)CC(C)(C)OC2,-62.6
7,COc1ccc(/C=N/NC(=O)c2ccc(O)cc2)cc1CN1CCCc2ccccc21,0.817
8,O=C(COc1ccccc1)N1CCN(C2CC3CCC2C3)CC1 (stereo not drawn),7.39
9,COc1ccc(C2(O)CCN(Cc3nnnn3Cc3ccc(C)cc3)CC2)cc1,-21.4
10,COc1ccc(C(=O)O)cc1S(=O)(=O)NCc1cccnc1,19.4
11,O=C(N/N=C/c1cccnc1)c1cc(Br)ccc1O,30.5
12,Cc1ccccc1NC(=O)Cn1nnc2ccccc21,-12
13,CC(C)=CCN1CCN(CC#Cc2ccccc2)CC1CCO (stereo not drawn),-13
14,Cn1c(C(=O)N2CCCC(C(=O)NCc3cccs3)C2)cc2sccc21 (stereo not drawn),-16.1
15,CCc1ccc2[nH]c(=O)c(CN(Cc3ccccc3OC)Cc3nnnn3Cc3ccco3)cc2c1,-14.3
16,CCOc1ccc(-c2c(C(=O)N/N=C(\C)c3cccs3)nnn2-c2nonc2N)cc1,12.9
17,Cc1ccccc1OCCC(=O)N(Cc1ccccc1)c1c(N)n(Cc2ccccc2)c(=O)[nH]c1=O,-7.3
18,COc1ccc(-c2nc(CN3CCCCC3CCc3ccccn3)c(C)o2)cc1 (stereo not drawn),-90.7
19,COc1ccc(C[C@H]2CN3C(=NC[C@@H]3C)N2CCNC(=O)CCC2CCCCC2)cc1,-69
20,CC1CCCC(C)N1CCNC(=O)CCc1nnc2n(Cc3ccccc3)c(=O)c3ccccc3n12 (stereo not drawn),-42.6
21,COc1cc(/C=C/c2ccc3c(Br)cc(Br)c(O)c3n2)ccc1O,17.2
22,Cc1c(C(=O)NC(C)c2ccncc2)oc2ccccc12 (stereo not drawn),-29.7
23,Cc1ccc2cc3cc(C(=O)NCCCN4CC(C)CC(C)C4)oc3nc2c1 (stereo not drawn),-62.9
24,O=S(=O)(CCN1CCOCC1)c1ccc(OC(F)(F)F)cc1,2.9
